# A selection: hits, their analogues and other compounds. The true share with any hit is near 8%.
# PTK2B oligo ant: antagonists of human Pyk2 oligomerization; Q293 cells, Pyk2 FERM NanoBiT luminescence; stronger effect = lower value; Q14289; 99,000 tested, 0.83% active; z-score (the deposit names both 25 µM and 10 µM);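 active means Z-score of -3 or lower, scaled per plate to the spread of control and sample wells; inactive means z-score above -3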;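 further: negative z-score means lost luminescence so less FERM oligomerization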
# PostGolgi yeast: growth inhibition of a yeast mutant, post-Golgi transport screen. post-Golgi transport phenotypic cell assay. 98,000 tested, 0.9% active. inhibition, % at 10 µM;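 further: yeast cells grown in 1536-well plates; yeast grown about 18 h at 30C before absorbance read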
# Cav3 T inh: blocks human Cav3.2 T-type calcium channel; B-score at 10 µM; Cav3.2-expressing cells, Fluo-4 calcium fluorescence FDSS; stronger effect = lower value; AID 449739; O95180; 100,000 tested, 4% active;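 active means single-dose well whose peak fluorescence ratio is a statistical outlier from its plate by either plate-standardised score or position-corrected B-score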
# Target sequence (O95180 whole entry, looked up): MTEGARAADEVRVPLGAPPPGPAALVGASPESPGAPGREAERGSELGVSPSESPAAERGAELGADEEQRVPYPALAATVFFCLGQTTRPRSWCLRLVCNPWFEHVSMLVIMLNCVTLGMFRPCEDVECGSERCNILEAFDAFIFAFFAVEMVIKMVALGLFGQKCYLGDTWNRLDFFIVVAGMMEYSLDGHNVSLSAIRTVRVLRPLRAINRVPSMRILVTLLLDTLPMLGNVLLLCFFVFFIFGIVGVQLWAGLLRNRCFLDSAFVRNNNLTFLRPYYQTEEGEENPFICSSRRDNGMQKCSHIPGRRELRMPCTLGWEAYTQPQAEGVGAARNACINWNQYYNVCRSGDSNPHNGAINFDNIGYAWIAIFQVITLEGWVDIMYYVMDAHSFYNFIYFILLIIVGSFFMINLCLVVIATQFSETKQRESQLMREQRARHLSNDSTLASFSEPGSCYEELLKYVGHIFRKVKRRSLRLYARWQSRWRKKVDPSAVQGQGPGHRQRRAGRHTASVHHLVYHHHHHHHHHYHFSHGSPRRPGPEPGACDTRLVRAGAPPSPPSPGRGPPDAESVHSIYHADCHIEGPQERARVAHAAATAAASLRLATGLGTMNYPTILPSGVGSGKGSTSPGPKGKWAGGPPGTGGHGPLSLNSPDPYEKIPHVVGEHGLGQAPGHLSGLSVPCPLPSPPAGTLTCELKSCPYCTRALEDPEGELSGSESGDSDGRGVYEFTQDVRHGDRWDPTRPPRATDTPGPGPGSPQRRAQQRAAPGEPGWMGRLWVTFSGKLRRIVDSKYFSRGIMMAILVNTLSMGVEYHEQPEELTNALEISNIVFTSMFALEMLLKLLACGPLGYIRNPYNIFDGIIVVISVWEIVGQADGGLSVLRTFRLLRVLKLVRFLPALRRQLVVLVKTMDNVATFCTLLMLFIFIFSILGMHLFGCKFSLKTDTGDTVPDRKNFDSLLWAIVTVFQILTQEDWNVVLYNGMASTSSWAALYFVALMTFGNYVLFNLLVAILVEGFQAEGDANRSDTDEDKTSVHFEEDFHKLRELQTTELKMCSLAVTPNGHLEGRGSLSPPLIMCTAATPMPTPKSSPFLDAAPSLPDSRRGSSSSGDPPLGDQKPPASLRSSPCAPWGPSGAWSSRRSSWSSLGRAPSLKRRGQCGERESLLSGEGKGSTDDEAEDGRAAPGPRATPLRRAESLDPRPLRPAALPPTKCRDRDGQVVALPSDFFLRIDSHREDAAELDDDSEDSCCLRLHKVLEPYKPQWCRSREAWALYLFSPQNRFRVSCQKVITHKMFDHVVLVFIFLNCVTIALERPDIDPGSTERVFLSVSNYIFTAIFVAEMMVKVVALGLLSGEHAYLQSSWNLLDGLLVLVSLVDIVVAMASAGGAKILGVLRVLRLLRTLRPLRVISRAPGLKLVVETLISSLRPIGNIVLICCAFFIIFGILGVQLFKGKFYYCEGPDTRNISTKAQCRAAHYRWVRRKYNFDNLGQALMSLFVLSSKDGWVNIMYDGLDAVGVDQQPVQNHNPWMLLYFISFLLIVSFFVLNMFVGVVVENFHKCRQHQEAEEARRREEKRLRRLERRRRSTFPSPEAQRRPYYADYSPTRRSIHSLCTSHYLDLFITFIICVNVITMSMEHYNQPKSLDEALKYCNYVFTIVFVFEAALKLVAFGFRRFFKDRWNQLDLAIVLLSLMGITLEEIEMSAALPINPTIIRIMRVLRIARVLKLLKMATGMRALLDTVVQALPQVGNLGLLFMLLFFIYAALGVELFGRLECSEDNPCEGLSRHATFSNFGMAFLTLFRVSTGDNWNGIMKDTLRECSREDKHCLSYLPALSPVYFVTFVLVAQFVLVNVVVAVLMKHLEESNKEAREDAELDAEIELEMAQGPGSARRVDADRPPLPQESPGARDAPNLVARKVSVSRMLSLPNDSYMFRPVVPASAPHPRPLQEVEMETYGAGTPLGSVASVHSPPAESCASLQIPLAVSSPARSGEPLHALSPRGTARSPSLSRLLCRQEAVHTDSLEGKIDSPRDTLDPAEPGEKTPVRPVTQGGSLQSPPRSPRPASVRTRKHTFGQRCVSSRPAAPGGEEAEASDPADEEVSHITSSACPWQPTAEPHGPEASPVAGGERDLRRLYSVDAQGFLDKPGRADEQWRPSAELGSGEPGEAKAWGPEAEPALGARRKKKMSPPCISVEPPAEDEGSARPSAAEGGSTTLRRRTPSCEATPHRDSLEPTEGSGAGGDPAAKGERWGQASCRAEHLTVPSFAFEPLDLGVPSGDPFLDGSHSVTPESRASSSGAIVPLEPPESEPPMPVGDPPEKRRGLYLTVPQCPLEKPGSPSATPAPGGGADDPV
# PostGolgi ctrl: inhibits growth of the yeast control strain | efflux-deficient yeast background strain, growth absorbance A615, 16 h | inhibition, % at 10 µM | 98,000 tested, 5% active | AID 738
# Numbers stand for hits; n = inactive; x = no result given; ! = not confirmed by another sample. Unless noted, no stated cut-off is given here; in the data, active means inhibition above about 30%; inactive means the rest.
SMILES,PTK2B oligo ant,PostGolgi yeast,Cav3 T inh,PostGolgi ctrl
CC1CCCC(C)N1C(=O)c1ccccc1Nc1ccc(SC(F)F)cc1 (configuration not stated),n,n,n,n
CCCCCC/C(=N/O)c1ccccn1,n,n,n,40
O=c1c2ccccc2nc(SCc2ccc([N+](=O)[O-])cc2)n1CCCO,n,x,x,x
COc1cccc(N2CCN(c3ncnc4c3[nH]c3ccc(F)cc34)CC2C)c1 (configuration not stated),n,66,-6.1,96
Cc1ccc(S(=O)(=O)N2CCN(C(=O)c3ccccc3)C2C(C)C)cc1 (configuration not stated),n,n,n,31
O=S(=O)(Nc1ccc(-c2nc3ccccc3o2)cc1)c1ccccc1,-3.5,n,n,39
Cc1ccc(C)c(NS(=O)(=O)c2cc(C(=O)NCCC3=CCCCC3)ccc2C)c1,n,n,n,n
O=C(NC1CCCc2ccccc21)c1cccc(S(=O)(=O)N2CCN(c3ccccc3)CC2)c1 (configuration not stated),n,n,-10,n
CC(C)CC(C(=O)NCC1CCCO1)N(C(=O)Cn1nnc(-c2ccc(F)cc2)n1)c1ccccc1F (configuration not stated),n,n,-3.4,n
COc1ccc2c(C=Nc3c(C)n(C)n(-c4ccccc4)c3=O)c(O)n(Cc3ccco3)c(=O)c2c1,n,n,n,63!
COc1ccc(CCNc2oc(COc3ccccc3F)nc2C#N)cc1OC,n,n,-5.1,n
CC1(C)CC(=O)c2sc(NC(=O)C3COc4ccccc4O3)nc2C1 (configuration not stated),x,n,n,38
C/C(=N\NC(=O)C1CCCN(S(=O)(=O)c2ccccc2)C1)c1ccncc1 (configuration not stated),n,n,4.1,n
CCN(CC)C(=O)CSc1nc(N)c(C#N)c(-c2cccs2)c1C#N,n,x,n,x
Clc1ccc2c(c1)-c1nnc(Br)n1-c1ccccc1S2,n,x,-3.9,x
CCOC(=O)CSc1ncc(OC)c(Sc2ccc(Cl)cc2)n1,n,n,-11,n
CCCCN(CC)S(=O)(=O)c1ccc(C(=O)Nc2nnc(-c3cccs3)o2)cc1,x,n,-4.8,n
CCC(CC)C(=O)Nc1cccc(C(=O)NCc2ccco2)c1,n,n,n,42.4
CCOc1ccc(Nc2oc(-c3ccccc3Cl)nc2C#N)cc1,x,n,n,n
CCSc1nc(C)cc(C)c1S(=O)(=O)c1ccccc1C,n,n,n,31
O=C(Nc1nccs1)C1CCCN1S(=O)(=O)c1ccc(F)cc1 (configuration not stated),n,n,n,n
O=C(NCC1CCCO1)C12CN(Cc3ccccc3)CC1C(c1cccc([N+](=O)[O-])c1)=NO2 (configuration not stated),x,n,n,n
COc1ccc(S(=O)(=O)N(CCCN2CCOCC2)Cc2cccc3ccccc23)cc1,n,n,n,n
Cc1nn(C)cc1/C=N\NC(=O)c1ccc2c(c1)c(C)c(C)n2Cc1ccccc1,n,n,-3.8,n
CCN(CC)S(=O)(=O)c1ccc(OC)c(NC(=O)c2cccc([N+](=O)[O-])c2C)c1,n,x,n,x
SMILES,PTK2B oligo ant,PostGolgi yeast,Cav3 T inh,PostGolgi ctrl
Cc1ccccc1NCN1C(=O)C2C3C=CC(C3)C2C1=O (configuration not stated),n,n,n,32
CCCCN(CCCC)CCCNC(=O)C12CN(Cc3ccccc3)CC1C(c1cccc([N+](=O)[O-])c1)=NO2 (configuration not stated),x,n,-3.2,n
CC(C)CNC(=O)c1cccc(NC(=O)c2ccc(NC(=O)c3ccco3)cc2)c1,n,n,n,n
CCN(CC)S(=O)(=O)c1ccc(NC(=O)Cn2cnc3ccccc3c2=O)cc1,n,n,n,n
COCCN1C(=O)c2oc3ccccc3c(=O)c2C1c1cccc(O)c1 (configuration not stated),x,n,n,32
CCC(C)NC(=O)c1ccccc1NC(=O)CN(c1ccc(OC)cc1)S(C)(=O)=O (configuration not stated),n,n,n,n
COc1ccc(C2=NCC(CSc3nnc(-c4ccc5c(c4)OCO5)o3)S2)cc1 (configuration not stated),n,n,n,37
CCOC(=O)c1nc(C)c(C(C)=O)s1,x,x,n,x
COc1ccccc1NCC(O)Cn1c2ccccc2c2ccccc21 (configuration not stated),n,n,n,57
O=C(N/N=C/c1ccc(Br)o1)/C(=C/c1ccc([N+](=O)[O-])cc1)NC(=O)c1ccccc1,n,n,-4.91,n
O=C(Nc1ccc(C(F)(F)F)cc1)C1CCCN1S(=O)(=O)c1cccc2cccnc12 (configuration not stated),n,n,n,30.1
CCOCCCNC(=O)c1cc2sc(Cl)cc2n1CC,n,39,n,n
Cc1cccc(CS(=O)(=O)Cc2ccc(C(=O)NCCCN3CCOCC3)o2)c1,x,n,x,n
Cc1c(NC(=O)C(C)OC(=O)[C@@H](NC(=O)c2ccccc2)C(C)C)c(=O)n(-c2ccccc2)n1C (some centres not stated),n,n,n,31
Cc1cccc(C)c1NC(=O)C1CCCCN1C (configuration not stated),x,x,n,x
O=C(NC1CCCCC1)c1cccc(Cn2cc(Cl)cn2)c1,n,n,n,n
CCOC(=O)C1CCCN(C(=O)Cn2nc(CC)n3c(cc4sccc43)c2=O)C1 (configuration not stated),x,n,n,53
CC1(C)N=C(c2ccc(Cl)cc2Cl)C(=O)N1,n,n,n,n
CC1CCC(NC(=O)c2ccc3nc[nH]c3c2)CC1 (configuration not stated),n,n,n,n
COc1nnc(OC)c2ccccc12,n,n,n,n
C=CCn1c(=O)c(C(=O)NCCNCC)c(O)c2ccccc21,n,n,n,n
O=c1c2ccccc2nc2n1C(CSc1ccc(Br)cc1)CN2 (configuration not stated),n,n,x,n
O=C(C1=C[C@H](c2coc3ccccc3c2=O)C[C@H](OCCCCO)O1)N1CCOCC1,x,x,n,x
CCOc1cccc(N2C(=O)CC(NCc3ccc(S(N)(=O)=O)cc3)C2=O)c1 (configuration not stated),n,n,n,n
CSC1=C(C#N)C(c2ccccc2Cl)C(C(C)=O)=C(C)N1 (configuration not stated),-3.1,x,n,x
SMILES,PTK2B oligo ant,PostGolgi yeast,Cav3 T inh,PostGolgi ctrl
CCOC(=O)N1CCN(C(=O)c2ccc3c(=O)n(Cc4ccccc4)c(=S)[nH]c3c2)CC1,n,n,n,n
CC1CN(C(=O)/C=C/c2cccc([N+](=O)[O-])c2)CC(C)O1 (configuration not stated),n,x,n,x
Cn1cccc1-c1nc2ccc(NC(=O)c3ccccc3)cc2[nH]1,n,n,n,n
CCOC(=O)c1cnc(SC)nc1Sc1cc(Cl)ccc1Cl,n,33,n,n
CCN(CC)C(=O)CSc1nc(-c2cccs2)cc(-c2cccs2)c1C#N,n,x,-5.99,x
c1ccc2c(N3CCCC3)nc(-c3ccncc3)nc2c1,n,57,n,61
CCCCOC(=O)/C(=C\c1ccc([N+](=O)[O-])o1)NC(=O)c1ccccc1,n,x,n,x
N#C/C(=C/c1ccc(N2CCOCC2)o1)c1ccc(Cl)cc1,n,n,x,n
O=C(OCn1ncc(Cl)c(Cl)c1=O)c1ccc(C(F)(F)F)cc1,n,109,n,68
Cc1ccc(S(=O)(=O)N2CCN(C(=O)N3CCOCC3)C2C(C)C)cc1 (configuration not stated),n,n,n,35
COc1cccc(NC(=O)c2ccccc2-c2nc(-c3ccc(Cl)cc3)no2)c1,n,n,n,35.4

# Source: PubChem (several laboratories)
